Compound activity: PubChem BioAssay, Columbia University Molecular Screening Center
VCAM1 TNFa pot – potentiators of TNFa-induced VCAM1 expression, primary screen, imaging, HUVEC, TNFa stimulus, immunofluorescence. HUVEC TNFa-stimulated VCAM-1 immunofluorescence, high-content imaging; scaled per plate to unstimulated/TNFa-only wells. activation, % at 2 µM. actives 0.19% (n = 93,000). AID 808, 2007;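 active = activation above the screen mean plus 3 SD, with well images confirming the hit on visual review, cut at about 28% in these data, passing the limit was not always enough; inconclusive = activation above that limit but images do not confirm it; inactive = activation not above that limit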;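 note: signal is the number of cytoplasmic VCAM-1 stained grains per positive cell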
VCAM1 pot conf – potentiators of TNFa-induced VCAM1 expression, confirmation, imaging, HUVEC, triplicate retest; shares compounds with VCAM1 TNFa pot; HUVEC TNFa-stimulated VCAM-1 immunofluorescence imaging; activation, % at 2 µM; 230 tested, under 10 active; AID 1034, 2008;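 active = activation above 30% in triplicate retests at 2 µM, then confirmed by visual review of the well images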;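 note: scaled per plate between unstimulated and TNFa-stimulated DMSO control wells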
Starred values were filed as active, the others as inactive; ? = inconclusive. Many of the other results were omitted from the sample, so hits are more common in it than they were.

SMILES	VCAM1 TNFa pot	others
CCCC1=C(C(=O)OCC)C(c2c(C)nn(-c3ccccc3)c2Cl)C(C#N)=C(N)O1 (stereo unspecified)	44*	VCAM1 pot conf=-24
CCOC(=O)c1ccc(N=C2C(=S)N(c3ccc(C(=O)OCC)cc3)C(=N)N2/N=C/c2ccccc2)cc1	11
Cn1c(SCC(=O)NC2CCCCC2)nnc1-c1cccc(N)c1	-54
O=C(Cn1cc(C(=O)c2ccco2)c2ccccc21)NCc1ccco1	-10
CC1=C(C#N)C(Nc2cccc(C)n2)(C(F)(F)F)C(=O)N1 (stereo unspecified)	-91
Cc1cc(C(=O)OCC(=O)NC2CCCCC2)c(C)o1	-16
CC1(C(=O)CSc2nc3ccccc3s2)CCC(=O)O1 (stereo unspecified)	-8
COc1ccc(OCC(=O)Nc2ccc3c(c2)nc(CN2CCCC2)n3C)cc1	-3
Cn1c(COc2ccccc2)nnc1SCc1nc2ccccc2[nH]1	30
O=C(Cn1c(=O)oc2ccccc21)NCc1ccco1	-5
CCN1CCN(S(=O)(=O)c2cc(OC)ccc2OC)CC1	64*	VCAM1 pot conf=-4
NC(=O)c1c(NC(=O)Cc2cccs2)sc2c1CCC2	-92
COc1cccc(S(=O)(=O)N2CCN(c3ccccc3F)CC2)c1	-14
CCOC(=O)c1cnc2c(C(=O)OC)cccc2c1NCc1ccco1	-48
Cn1c(-c2ccc3c(c2)OCO3)cnc1NCc1ccccc1	51*	VCAM1 pot conf=-10
CC(C)(/C=N/O)/[N+]([O-])=C/c1ccco1	8
CCO/C=C1\C(=O)N(CC)c2ccccc21	28
C=CCNc1oc(-c2ccc(OC)cc2)nc1C#N	45*	VCAM1 pot conf=-10
C/C(=N\O)c1ccc2c3ccccc3n(C)c2c1	-41
Cc1ccc(SCc2nc(-c3cccnc3)no2)cc1	-51
Clc1ccc2nc(C3CCN(Cc4nnnn4C4CCCCC4)CC3)[nH]c2c1	60*	VCAM1 pot conf=-4
O=C(CN1C(=O)NC2(CCCCCCC2)C1=O)NCc1ccc2c(c1)OCO2	51*	VCAM1 pot conf=-11
O=c1cc(-c2ccc(Cl)c(Cl)c2)[nH][nH]1	-4
Cc1ccc2c(c1)-c1ccccc1S(=O)(=O)N2	32*	VCAM1 pot conf=-4
O=C(O)c1c[nH]c2ccc(S(=O)(=O)N3CCOCC3)cc12	-55
SMILES	VCAM1 TNFa pot	others
Cc1cc(C)cc(OCC(=O)Nc2nonc2NC(=O)COc2cc(C)cc(C)c2)c1	-78
CCOC(=O)CCC(NC(=O)c1ccc(NCN2C(=O)c3ccccc3C2=O)cc1)C(=O)OCC (stereo unspecified)	-2
N#Cc1nc(-c2ccc(OCc3ccccc3)cc2)oc1N1CCOCC1	-1
COc1ccc(C(=O)/C(C)=N/O)cc1OC	-5
CCOC(=O)C(NCc1ccc(F)cc1)(NC(=O)c1ccccc1)C(F)(F)F (stereo unspecified)	31
CCOc1cc2[nH]c(=S)n(CCCC(=O)NCc3ccco3)c(=O)c2cc1OCC	-2
CSC1=NCCN1C(=O)COc1ccc2ccccc2c1	30*	VCAM1 pot conf=-10
Cc1cccc(/C(N)=N/OC(=O)c2ccco2)c1	2
Cc1nc2ccccc2n1CC(O)COC1CCCCC1 (stereo unspecified)	3
O=S(=O)(c1ccc2c(c1)C(=NO)c1cc(S(=O)(=O)N3CCCCC3)ccc1-2)N1CCCCC1	-100
O=C(O)CCS(=O)(=O)Cc1cccc(Cl)c1	-9
O=C(c1ccco1)c1n[nH]nc1-c1ccccc1	-16
CCC1CCCCN1C(=O)CSc1nnc(-c2ccc3c(c2)OCCO3)o1 (stereo unspecified)	-8
Cc1ccccc1CSc1nncn1N	-13
COC(=O)Nc1ccc(S(=O)(=O)N2CCCCCC2)cc1	-8
Cc1ccccc1-c1nnc(SCC(=O)Nc2c(C)n(C)n(-c3ccccc3)c2=O)o1	-4
COc1cccc(/C=C2\N=C3CCCCCN3C2=O)c1	4
Cc1ccc(C)c(NC(=O)CN2C(=O)CNC2=O)c1	4
Nc1sccc1C(=O)c1ccc(Cl)cc1	-92
O=C(N1CCOCC1)N1CCN(CC(O)COc2ccc3ccccc3c2)CC1 (stereo unspecified)	-2
O=S(=O)(c1ccc(Cl)nc1)N1CCN(Cc2ccc3c(c2)OCO3)CC1	-4
Cc1ccc(C(=O)CSc2nnc(COc3ccc(C#N)cc3)n2-c2ccccc2)cc1	-96
COC(=O)COc1ccc(=O)n(-c2ccccc2)n1	-73
CC(C)C(C(=O)C=[N+]=[N-])N1C(=O)c2ccccc2C1=O (stereo unspecified)	-1
CCN(CC)C(=O)c1cccc(-c2ccc(OC)cc2)c1	-25
SMILES	VCAM1 TNFa pot	others
CCOC(=O)c1ccc(N2C(=O)CC(N3CCN(Cc4ccccc4)CC3)C2=O)cc1 (stereo unspecified)	5
O=C(Cn1c(C(F)(F)F)nc2ccccc21)NCCCN1CCOCC1	1
Cc1cc(C)cc(-c2nnc(SCC(=O)NCc3cccs3)o2)c1	-24
CCc1nc(SCC(=O)c2cccs2)c2oc3ccccc3c2n1	28*	VCAM1 pot conf=-14
Nc1ncnc(Nc2ccccc2C(F)(F)F)n1	5
COC(=O)c1oc2c(c1C)C1(CCC2)SCCS1	-24
CS(=O)(=O)N(Cc1ccco1)Cc1ccccc1Cl	2
Cc1nc(NC(=O)COC(=O)C(NC(=O)c2ccco2)C(C)C)c(Cl)cc1Cl (stereo unspecified)	1
O=C1c2ccccc2C(=O)N1C/C=C/CN1C(=O)c2ccccc2C1=O	-4
Cc1cccc(OCC(=O)Nc2cc(C)ccc2O)c1	-58
CCC(CC)n1[nH]c(=O)c2c(C)cc(C)nc21	-50
CC(=O)c1ccc(NS(=O)(=O)c2ccc(CC(C)C)cc2)cc1	8
CC(=O)c1c(C(C)=O)c(C)n(-c2nc(-c3ccccc3)c(C)s2)c1C	-12
CN(C)C(=O)Cn1c(SCC(=O)NC2CCCCC2)nc2ccccc21	1
CC(=O)Nc1ccc2c(c1)C(=O)N(c1ccc(C)cc1)C2=O	-6
CCOC(=O)NC1(C(F)(F)F)C(=O)NC(C)=C1C#N (stereo unspecified)	0
Cn1c(=O)c(C(=O)c2ccccc2)nc2ccccc21	-7
S=C(NN=C1CCCCCC1)Nc1ccc(Cl)cc1	35*	VCAM1 pot conf=-25
COC(=O)c1ccc(NC(=O)CN2CCCC2)cc1	1
Cc1ccccc1C(=O)c1c[nH]c(C(=O)NCC2CCCO2)c1 (stereo unspecified)	-11
Nc1nc2nonc2nc1N1CCCCC1	8
CCCSc1nnc(-c2cnn(-c3ccccc3)c2-n2cccc2)n1C	36*	VCAM1 pot conf=-3
CCCCOC(=O)c1ccc(NC(=O)c2nn(C)cc2Br)cc1	27
CCOC(=O)Cc1csc(NC(=O)c2c(O)c3ccccc3n(CC(C)C)c2=O)n1	9
Cc1ccc(-c2nnn(CC(=O)N(Cc3ccco3)C(C(=O)NC3CCCC3)c3cccs3)n2)o1 (stereo unspecified)	-3
CN(C)CCCOC(=O)C1c2ccccc2Oc2ccccc21	-5
COc1cc(NS(=O)(=O)c2ccc(NC(=S)NC(=O)C(C)(C)C)cc2)nc(OC)n1	8
O=C(c1cnn2c1NC(c1ccco1)CC2C(F)(F)F)N1CCN(c2cccc(Cl)c2)CC1 (stereo unspecified)	-5
COc1ccc(S(=O)(=O)N2CCN(Cc3cccc(Cl)c3)CC2)cc1	?	VCAM1 pot conf=-17
CCOC(=O)c1cn(CC(=O)Nc2ccc3c(c2)OCCO3)nn1	-4
